What all share (assay): DAPPL (digital affinity profiling via proximity ligation, sequencing); 10 mM Tris-HCl pH 7.5, 50 mM NaCl, 1 mM DTT, 4% glycerol, room temperature, 30 min; GST-TFs on glutathione beads, 16-mer random dsDNA library, 0.1% formaldehyde crosslink after washing; high values mean tight binding
Assay [1] deals with T1, FLI1 (Homo sapiens, UniProt Q01543 1-452).
T1 sequence: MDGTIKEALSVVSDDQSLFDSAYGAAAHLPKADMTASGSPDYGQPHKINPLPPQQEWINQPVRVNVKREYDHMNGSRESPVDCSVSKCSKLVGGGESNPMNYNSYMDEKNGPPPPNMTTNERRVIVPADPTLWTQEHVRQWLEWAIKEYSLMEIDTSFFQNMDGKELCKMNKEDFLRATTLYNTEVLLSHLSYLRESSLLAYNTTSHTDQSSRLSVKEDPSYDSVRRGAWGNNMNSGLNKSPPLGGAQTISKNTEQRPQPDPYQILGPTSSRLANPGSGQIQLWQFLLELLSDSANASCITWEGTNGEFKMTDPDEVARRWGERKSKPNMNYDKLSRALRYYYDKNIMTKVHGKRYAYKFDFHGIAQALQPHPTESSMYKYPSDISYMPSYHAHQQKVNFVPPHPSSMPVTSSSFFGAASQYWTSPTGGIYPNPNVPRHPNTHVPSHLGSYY
Conditions: protein: recombinant; tags: N-terminal GST; dsDNA, one strand shown. In short, it runs like this:
(§1)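 In yeast, human transcription factors were expressed with a GST fusion, then pulled down on glutathione beads and given DNA barcodes. Pooled with a tag-only sample, they were exposed to 200 nmole of a 16-mer random double-stranded DNA library (Tris/NaCl/DTT/glycerol buffer, room temperature, 30 min), washed, crosslinked with 0.1% formaldehyde, proximity-ligated using BsaI/T4 ligase for 1 h at 37 °C, PCR-amplified and read on an Illumina NextSeq500. Each hexamer's frequency of reads for a factor, divided by the matching frequency for the tag-only sample, gives the binding signal.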

The target of assay [2] is T2, ELK1 (Homo sapiens, UniProt P19419 1-428).
T2 sequence: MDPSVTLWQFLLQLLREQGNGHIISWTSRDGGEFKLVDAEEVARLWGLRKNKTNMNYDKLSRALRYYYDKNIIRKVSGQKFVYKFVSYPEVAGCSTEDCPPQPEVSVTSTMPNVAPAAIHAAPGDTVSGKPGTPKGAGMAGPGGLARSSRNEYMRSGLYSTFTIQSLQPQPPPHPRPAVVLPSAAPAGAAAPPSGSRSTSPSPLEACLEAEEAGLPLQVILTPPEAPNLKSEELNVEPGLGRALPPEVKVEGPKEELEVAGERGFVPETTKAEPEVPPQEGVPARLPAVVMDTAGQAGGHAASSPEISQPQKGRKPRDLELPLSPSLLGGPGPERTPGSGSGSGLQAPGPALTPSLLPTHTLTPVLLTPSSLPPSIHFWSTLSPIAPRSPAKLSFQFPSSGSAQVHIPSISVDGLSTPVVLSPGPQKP
The conditions noted are these: protein: recombinant; tags: N-terminal GST; dsDNA, one strand shown. An outline of the steps: as §1

Assay [3] deals with T3, GABPA (Homo sapiens, UniProt Q06546 1-454).
T3 sequence: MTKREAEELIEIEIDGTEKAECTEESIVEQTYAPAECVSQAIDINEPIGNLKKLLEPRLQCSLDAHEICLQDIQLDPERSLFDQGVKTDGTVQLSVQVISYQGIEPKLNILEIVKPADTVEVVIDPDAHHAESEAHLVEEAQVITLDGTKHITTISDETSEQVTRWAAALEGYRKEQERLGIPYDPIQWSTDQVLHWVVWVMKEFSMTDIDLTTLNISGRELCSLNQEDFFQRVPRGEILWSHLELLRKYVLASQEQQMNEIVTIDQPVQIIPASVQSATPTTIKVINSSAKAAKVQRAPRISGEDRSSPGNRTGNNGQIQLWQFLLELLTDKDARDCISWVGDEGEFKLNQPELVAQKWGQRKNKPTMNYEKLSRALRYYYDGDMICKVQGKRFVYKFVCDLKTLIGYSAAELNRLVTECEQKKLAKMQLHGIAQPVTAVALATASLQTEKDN
Conditions: protein: recombinant; tags: N-terminal GST; dsDNA, one strand shown. In short, it runs like this:
as §1

The target in assay [4] is T4, ERG (Homo sapiens, UniProt P11308 1-479).
T4 sequence: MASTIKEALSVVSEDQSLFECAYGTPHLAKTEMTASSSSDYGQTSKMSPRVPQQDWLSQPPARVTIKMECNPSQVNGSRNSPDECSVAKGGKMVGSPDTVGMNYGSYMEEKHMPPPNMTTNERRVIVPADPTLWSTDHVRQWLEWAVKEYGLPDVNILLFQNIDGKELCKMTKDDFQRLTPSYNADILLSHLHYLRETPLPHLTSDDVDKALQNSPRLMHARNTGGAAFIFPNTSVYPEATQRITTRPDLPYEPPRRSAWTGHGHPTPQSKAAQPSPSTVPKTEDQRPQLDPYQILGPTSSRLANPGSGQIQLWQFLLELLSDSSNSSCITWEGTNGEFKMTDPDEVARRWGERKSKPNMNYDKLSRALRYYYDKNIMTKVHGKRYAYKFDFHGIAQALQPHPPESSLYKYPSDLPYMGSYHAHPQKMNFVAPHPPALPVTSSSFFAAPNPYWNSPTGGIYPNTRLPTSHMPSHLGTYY
Conditions: protein: recombinant; tags: N-terminal GST; dsDNA, one strand shown. An outline of the steps:
as §1

Assay [5] concerns the target ELF1 (Homo sapiens, UniProt P32519 1-619). Conditions: protein: recombinant; tags: N-terminal GST; dsDNA, one strand shown. In short, it runs like this: as §1
For assay [6], the target named is T5, EHF (Homo sapiens, UniProt Q9NZC4 1-300).
T5 sequence: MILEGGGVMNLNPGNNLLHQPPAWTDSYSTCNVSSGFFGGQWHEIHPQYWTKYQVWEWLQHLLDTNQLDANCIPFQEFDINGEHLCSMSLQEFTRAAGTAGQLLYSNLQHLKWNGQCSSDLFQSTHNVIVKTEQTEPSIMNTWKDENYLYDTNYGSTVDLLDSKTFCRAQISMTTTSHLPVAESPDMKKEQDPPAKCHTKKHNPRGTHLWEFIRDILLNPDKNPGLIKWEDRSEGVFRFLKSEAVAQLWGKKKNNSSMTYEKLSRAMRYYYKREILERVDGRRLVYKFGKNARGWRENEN
The conditions noted are these: protein: recombinant; tags: N-terminal GST; dsDNA, one strand shown. In short, it runs like this:
as §1

For assay [7], the target named is SPI1 (Homo sapiens, UniProt P17947 1-270). The conditions noted are these: protein: recombinant; tags: N-terminal GST; dsDNA, one strand shown. In short, it runs like this: as §1
For assay [8], the target named is SPIB (Homo sapiens, UniProt Q01892 1-262). The conditions noted are these: protein: recombinant; tags: N-terminal GST; dsDNA, one strand shown. In short, it runs like this: as §1
Chain of SPIB (Q01892 whole entry): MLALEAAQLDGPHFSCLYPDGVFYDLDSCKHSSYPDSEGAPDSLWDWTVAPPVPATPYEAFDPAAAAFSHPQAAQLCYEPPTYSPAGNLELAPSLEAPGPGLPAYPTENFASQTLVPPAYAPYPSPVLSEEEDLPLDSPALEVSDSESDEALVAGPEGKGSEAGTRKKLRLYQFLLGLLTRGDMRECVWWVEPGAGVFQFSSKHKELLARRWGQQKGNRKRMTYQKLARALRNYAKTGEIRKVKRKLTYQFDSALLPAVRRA
For assay [9], the target named is T6, ELK3 (Homo sapiens, UniProt P41970 1-407).
T6 sequence: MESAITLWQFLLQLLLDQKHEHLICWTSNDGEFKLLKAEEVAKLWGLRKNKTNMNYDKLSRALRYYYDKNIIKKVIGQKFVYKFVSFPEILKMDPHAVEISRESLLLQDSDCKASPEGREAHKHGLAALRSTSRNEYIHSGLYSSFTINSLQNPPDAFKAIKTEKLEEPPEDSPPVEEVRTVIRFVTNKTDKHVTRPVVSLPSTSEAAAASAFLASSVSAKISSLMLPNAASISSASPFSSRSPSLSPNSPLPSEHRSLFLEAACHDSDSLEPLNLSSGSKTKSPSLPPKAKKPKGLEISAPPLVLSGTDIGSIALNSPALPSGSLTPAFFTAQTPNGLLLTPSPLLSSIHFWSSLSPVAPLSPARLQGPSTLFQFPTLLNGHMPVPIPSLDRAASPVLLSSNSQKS
Conditions: protein: recombinant; tags: N-terminal GST; dsDNA, one strand shown. An outline of the steps: as §1

The target of assay [10] is T7, FEV (Homo sapiens, UniProt Q99581 1-238).
T7 sequence: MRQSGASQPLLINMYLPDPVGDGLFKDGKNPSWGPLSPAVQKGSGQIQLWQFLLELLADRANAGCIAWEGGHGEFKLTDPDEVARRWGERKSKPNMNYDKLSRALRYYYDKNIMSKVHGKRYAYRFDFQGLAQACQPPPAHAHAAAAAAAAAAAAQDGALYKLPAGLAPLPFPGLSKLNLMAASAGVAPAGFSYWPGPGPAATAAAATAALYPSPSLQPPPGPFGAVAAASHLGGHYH
Conditions: protein: recombinant; tags: N-terminal GST; dsDNA, one strand shown. In short, it runs like this: as §1

Assay [11] deals with ETV5 (Homo sapiens, UniProt P41161 1-510). Conditions: protein: recombinant; tags: N-terminal GST; dsDNA, one strand shown. An outline of the steps: as §1
Chain of ETV5 (P41161 whole entry): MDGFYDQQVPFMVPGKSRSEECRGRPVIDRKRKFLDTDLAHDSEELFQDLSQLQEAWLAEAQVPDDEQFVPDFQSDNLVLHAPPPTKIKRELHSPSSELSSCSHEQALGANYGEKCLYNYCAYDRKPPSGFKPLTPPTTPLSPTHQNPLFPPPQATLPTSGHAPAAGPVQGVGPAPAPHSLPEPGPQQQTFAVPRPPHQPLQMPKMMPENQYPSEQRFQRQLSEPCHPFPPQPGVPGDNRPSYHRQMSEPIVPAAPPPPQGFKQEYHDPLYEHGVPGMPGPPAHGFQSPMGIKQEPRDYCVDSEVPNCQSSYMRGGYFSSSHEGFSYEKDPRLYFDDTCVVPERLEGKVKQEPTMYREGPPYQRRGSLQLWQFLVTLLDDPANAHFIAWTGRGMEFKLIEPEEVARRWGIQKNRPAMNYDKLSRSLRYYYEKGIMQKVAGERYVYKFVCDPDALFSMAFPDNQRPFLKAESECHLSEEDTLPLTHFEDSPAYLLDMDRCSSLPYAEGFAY
Assay [12] concerns the target HSF1 (Homo sapiens, UniProt Q00613 1-529). The conditions noted are these: protein: recombinant; tags: N-terminal GST; chain copies: 3; dsDNA, one strand shown. An outline of the steps:
as §1

The target of assay [13] is T8, SPIC (Homo sapiens, UniProt Q8N5J4 1-248).
T8 sequence: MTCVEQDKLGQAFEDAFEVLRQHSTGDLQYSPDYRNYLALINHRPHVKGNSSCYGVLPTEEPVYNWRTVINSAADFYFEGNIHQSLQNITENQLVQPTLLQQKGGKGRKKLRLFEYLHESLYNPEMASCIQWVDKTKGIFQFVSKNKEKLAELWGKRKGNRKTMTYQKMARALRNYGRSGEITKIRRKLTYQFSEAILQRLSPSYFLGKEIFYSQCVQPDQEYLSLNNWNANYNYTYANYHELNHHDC
Conditions: protein: recombinant; tags: N-terminal GST; dsDNA, one strand shown. An outline of the steps:
as §1

The target of assay [14] is ELF4 (Homo sapiens, UniProt Q99607 1-663). The conditions noted are these: protein: recombinant; tags: N-terminal GST; dsDNA, one strand shown. In short, it runs like this:
as §1

The target of assay [15] is T9, ELK4 (Homo sapiens, UniProt P28324-2 1-405).
T9 sequence: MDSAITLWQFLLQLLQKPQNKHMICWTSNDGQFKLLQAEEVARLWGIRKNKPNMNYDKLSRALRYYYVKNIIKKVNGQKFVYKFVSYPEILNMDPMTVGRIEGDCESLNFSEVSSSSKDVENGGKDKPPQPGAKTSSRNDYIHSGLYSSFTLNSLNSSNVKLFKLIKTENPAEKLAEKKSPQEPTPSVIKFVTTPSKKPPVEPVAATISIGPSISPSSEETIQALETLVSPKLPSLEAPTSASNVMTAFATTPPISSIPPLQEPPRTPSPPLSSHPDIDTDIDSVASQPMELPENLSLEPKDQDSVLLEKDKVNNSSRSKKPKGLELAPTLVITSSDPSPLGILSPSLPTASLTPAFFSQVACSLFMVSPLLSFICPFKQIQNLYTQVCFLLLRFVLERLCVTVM
The conditions noted are these: protein: recombinant; tags: N-terminal GST; dsDNA, one strand shown. In short, it runs like this: as §1

The target of assay [16] is T10, ETV2 (Homo sapiens, UniProt O00321 1-342).
T10 sequence: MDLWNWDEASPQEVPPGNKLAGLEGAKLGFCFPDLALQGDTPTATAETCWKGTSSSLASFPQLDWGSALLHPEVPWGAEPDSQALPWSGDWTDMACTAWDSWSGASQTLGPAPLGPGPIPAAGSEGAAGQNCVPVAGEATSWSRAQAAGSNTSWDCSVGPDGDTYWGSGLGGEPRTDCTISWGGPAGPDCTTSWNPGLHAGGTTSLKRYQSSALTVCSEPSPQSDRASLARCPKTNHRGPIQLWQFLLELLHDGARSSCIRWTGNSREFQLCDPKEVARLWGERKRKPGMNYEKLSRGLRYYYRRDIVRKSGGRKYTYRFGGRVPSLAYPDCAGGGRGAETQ
Conditions: protein: recombinant; tags: N-terminal GST; dsDNA, one strand shown. An outline of the steps:
as §1

The target of assay [17] is T11, ELF3 (Homo sapiens, UniProt P78545 1-371).
T11 sequence: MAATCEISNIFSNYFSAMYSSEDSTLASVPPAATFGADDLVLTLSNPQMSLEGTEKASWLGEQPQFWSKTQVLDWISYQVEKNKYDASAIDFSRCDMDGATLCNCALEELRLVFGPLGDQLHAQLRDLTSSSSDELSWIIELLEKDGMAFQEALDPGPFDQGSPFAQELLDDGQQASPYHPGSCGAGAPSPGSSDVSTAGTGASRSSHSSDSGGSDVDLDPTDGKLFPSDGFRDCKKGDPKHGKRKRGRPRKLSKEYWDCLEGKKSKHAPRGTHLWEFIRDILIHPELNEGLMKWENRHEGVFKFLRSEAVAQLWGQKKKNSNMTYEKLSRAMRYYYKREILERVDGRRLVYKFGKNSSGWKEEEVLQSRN
The conditions noted are these: protein: recombinant; tags: N-terminal GST; dsDNA, one strand shown. In short, it runs like this: as §1

For assay [18], the target named is CRX (Homo sapiens, UniProt O43186 1-299). The conditions noted are these: protein: recombinant; tags: N-terminal GST; dsDNA, one strand shown. An outline of the steps:
as §1

In assay [19] the target is ETV1 (Homo sapiens, UniProt P50549 1-477). The conditions noted are these: protein: recombinant; tags: N-terminal GST; dsDNA, one strand shown. An outline of the steps:
as §1

Our source for the binding signal values is paper PMC7862700, “An all-to-all approach to the identification of sequence-specific readers for epigenetic DNA modifications on cytosine”.

Chain of ELF1 (P32519 whole entry): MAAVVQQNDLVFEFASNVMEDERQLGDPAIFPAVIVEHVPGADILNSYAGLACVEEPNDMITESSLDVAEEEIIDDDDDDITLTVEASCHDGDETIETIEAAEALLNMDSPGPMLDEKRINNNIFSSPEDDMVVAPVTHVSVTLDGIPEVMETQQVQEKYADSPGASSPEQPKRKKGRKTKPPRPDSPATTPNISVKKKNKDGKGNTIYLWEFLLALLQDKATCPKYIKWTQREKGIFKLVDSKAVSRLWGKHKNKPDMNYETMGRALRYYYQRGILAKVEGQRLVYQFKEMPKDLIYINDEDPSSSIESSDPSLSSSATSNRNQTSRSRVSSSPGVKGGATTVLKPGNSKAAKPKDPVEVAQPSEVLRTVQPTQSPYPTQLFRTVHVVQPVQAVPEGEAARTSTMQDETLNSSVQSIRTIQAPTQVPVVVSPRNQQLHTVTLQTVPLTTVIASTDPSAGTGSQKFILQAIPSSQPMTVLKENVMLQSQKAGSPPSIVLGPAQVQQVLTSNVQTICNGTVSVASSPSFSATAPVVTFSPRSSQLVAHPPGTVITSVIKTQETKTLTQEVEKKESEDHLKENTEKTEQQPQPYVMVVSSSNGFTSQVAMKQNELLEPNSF
Chain of ELF4 (Q99607 whole entry): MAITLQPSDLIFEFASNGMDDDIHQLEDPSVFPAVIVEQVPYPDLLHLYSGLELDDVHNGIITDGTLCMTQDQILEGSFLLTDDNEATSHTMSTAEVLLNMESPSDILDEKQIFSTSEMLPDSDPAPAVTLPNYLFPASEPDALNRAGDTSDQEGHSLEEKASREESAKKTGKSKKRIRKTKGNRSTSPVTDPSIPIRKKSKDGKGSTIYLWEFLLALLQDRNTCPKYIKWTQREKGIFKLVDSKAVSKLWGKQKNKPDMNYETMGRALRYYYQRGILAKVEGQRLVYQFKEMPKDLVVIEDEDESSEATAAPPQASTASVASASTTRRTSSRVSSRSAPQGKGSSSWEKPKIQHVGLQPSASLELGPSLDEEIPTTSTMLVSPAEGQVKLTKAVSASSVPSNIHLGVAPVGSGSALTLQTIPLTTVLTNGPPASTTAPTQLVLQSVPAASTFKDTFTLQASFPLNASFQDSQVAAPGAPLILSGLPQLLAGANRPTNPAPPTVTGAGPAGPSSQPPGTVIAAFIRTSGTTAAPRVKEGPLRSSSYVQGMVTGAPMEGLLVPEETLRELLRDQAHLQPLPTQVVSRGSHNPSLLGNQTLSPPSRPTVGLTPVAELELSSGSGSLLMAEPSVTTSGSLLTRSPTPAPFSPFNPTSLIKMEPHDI
Chain of ETV1 (P50549 whole entry): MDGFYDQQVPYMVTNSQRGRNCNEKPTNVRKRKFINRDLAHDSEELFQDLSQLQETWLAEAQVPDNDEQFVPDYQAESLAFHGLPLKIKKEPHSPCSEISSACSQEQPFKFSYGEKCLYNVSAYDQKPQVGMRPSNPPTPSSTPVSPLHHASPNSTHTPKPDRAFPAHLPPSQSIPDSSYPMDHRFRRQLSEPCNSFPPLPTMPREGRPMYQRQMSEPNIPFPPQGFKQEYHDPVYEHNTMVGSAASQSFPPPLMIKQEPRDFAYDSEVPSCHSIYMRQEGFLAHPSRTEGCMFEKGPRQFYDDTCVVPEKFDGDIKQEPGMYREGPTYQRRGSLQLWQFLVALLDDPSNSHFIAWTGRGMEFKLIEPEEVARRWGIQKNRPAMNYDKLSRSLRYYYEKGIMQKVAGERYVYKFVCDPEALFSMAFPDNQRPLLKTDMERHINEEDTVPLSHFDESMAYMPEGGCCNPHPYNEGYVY
Chain of CRX (O43186 whole entry): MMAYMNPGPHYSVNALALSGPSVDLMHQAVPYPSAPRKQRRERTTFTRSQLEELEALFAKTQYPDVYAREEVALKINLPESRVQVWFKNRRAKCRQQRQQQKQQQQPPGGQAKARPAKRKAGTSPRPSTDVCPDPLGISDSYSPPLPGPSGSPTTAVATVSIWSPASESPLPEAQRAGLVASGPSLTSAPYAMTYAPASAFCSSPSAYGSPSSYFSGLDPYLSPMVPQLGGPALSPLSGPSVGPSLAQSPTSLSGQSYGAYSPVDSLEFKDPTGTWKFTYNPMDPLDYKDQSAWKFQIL
Chain of HSF1 (Q00613 whole entry): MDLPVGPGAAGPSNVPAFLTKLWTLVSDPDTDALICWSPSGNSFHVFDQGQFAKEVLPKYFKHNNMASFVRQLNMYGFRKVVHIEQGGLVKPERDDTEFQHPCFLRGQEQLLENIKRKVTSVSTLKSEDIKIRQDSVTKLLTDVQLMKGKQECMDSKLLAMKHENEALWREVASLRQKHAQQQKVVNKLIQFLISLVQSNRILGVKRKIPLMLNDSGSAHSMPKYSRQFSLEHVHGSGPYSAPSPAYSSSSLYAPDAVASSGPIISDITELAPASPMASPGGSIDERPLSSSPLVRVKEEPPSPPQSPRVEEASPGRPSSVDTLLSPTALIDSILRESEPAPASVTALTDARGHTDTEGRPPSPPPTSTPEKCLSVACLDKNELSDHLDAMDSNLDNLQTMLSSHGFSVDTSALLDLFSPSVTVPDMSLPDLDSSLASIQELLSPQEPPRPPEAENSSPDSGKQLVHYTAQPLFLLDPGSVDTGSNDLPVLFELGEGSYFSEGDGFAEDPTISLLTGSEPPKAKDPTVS

With GCTCAT, the binding signal in assay [1] is 1.23 fold enrichment (6-mer frequency, TF over GST control); in assay [2], 1.29 fold enrichment (6-mer frequency, TF over GST control); in assay [3], 1.23 fold enrichment (6-mer frequency, TF over GST control); in assay [4] it was 1.32 fold enrichment (6-mer frequency, TF over GST control); in [5], 1.36 fold enrichment (6-mer frequency, TF over GST control); in [6], 1.26 fold enrichment (6-mer frequency, TF over GST control). In addition, the binding signal is 1.21 fold enrichment (6-mer frequency, TF over GST control) in [7]; 1.31 fold enrichment (6-mer frequency, TF over GST control) in [8]; 1.16 fold enrichment (6-mer frequency, TF over GST control) in assay [9]; 1.2 fold enrichment (6-mer frequency, TF over GST control) in assay [10]; 1.19 fold enrichment (6-mer frequency, TF over GST control) in [11]; 1.15 fold enrichment (6-mer frequency, TF over GST control) in [12]. For the same sequence, the binding signal is 1.32 fold enrichment (6-mer frequency, TF over GST control) in assay [13]; 1.18 fold enrichment (6-mer frequency, TF over GST control) in assay [14]; 1.3 fold enrichment (6-mer frequency, TF over GST control) in assay [15]; 1.39 fold enrichment (6-mer frequency, TF over GST control) in assay [16]; 1.34 fold enrichment (6-mer frequency, TF over GST control) in [17]; 1.35 fold enrichment (6-mer frequency, TF over GST control) in assay [18]. The binding signal in [19] is 1.22 fold enrichment (6-mer frequency, TF over GST control).
